What all share (design): scale not given: direction of the effect not stated beside the values
In assay [1] the target is Protein translocase subunit SecA (Escherichia coli (strain K12)) (UniProt P10408). Briefly: Assay to Identify E. coli SecA ATPase Inhibitors. In kind it is functional. The note with it: 30 µM.
Assay [2] addresses T1, Ubiquitin-activating enzyme e1, putative (Leishmania donovani (strain BPK282A1)) (UniProt E9BSI1).
T1 sequence (whole entry): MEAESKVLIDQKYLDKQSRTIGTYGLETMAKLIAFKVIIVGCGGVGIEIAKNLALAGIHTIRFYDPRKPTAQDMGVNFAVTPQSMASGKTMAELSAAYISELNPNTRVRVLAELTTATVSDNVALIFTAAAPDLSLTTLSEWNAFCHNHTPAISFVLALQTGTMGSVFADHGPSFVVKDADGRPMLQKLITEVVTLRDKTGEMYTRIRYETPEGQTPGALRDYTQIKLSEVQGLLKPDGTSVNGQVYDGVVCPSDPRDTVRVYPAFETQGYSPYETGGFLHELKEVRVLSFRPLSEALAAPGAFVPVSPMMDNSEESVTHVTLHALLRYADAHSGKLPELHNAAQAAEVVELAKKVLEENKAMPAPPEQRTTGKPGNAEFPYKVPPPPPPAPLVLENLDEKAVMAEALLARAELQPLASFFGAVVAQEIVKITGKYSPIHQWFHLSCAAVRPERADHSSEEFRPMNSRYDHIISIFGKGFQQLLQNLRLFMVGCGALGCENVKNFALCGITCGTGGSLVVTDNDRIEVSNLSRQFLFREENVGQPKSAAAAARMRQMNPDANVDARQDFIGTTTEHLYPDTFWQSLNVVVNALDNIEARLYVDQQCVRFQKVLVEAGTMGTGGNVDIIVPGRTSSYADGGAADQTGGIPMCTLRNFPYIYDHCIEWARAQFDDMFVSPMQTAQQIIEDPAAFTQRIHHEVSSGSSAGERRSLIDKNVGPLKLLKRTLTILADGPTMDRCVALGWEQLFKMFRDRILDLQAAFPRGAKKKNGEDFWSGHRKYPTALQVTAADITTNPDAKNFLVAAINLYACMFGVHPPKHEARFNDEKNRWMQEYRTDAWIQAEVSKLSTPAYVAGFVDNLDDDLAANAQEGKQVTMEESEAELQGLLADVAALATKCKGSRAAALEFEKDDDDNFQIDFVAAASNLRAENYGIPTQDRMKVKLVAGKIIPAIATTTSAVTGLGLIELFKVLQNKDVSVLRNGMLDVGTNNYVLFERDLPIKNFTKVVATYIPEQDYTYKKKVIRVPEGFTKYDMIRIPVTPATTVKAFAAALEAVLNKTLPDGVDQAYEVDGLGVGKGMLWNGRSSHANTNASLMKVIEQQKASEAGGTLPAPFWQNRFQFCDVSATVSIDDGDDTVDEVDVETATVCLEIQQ
Briefly: Leishmania donovani Ubiquitin Activating Enzyme (LdE1). In kind it is functional. The note with it: 30 µM.

For assay [3], the target named is AMP-activated protein kinase, AMPK (Homo sapiens) (UniProt P54646+O43741+P54619+Q9UGJ0+Q9Y478+Q13131+Q9UGI9). Briefly: AMP-dependent Kinase enzyme assay. An in vitro enzyme assay that detects ADP turnover that is directly proportional to AMPK activity. This uses naive AMPK that is activated during the assay with MK-8722. The assay is classed as functional. Particulars: 30 µM.

The target in assay [4] is Sialic acid-binding Ig-like lectin 9 (Homo sapiens) (UniProt Q9Y336). Briefly: Hs-Siglec9 ALPHAscreen SOP 20170721. Particulars: 10 µM.
A further assay concerns Trypanosoma cruzi. Briefly: Trypanosoma cruzi phosphomannomutase and mannose-1-phosphate guanylyltransferase assay. The assay is classed as functional. The note with it: 10 µM.
Assay [5] concerns the target T2, Arginase-2, mitochondrial (Homo sapiens) (UniProt P78540).
T2 sequence (whole entry): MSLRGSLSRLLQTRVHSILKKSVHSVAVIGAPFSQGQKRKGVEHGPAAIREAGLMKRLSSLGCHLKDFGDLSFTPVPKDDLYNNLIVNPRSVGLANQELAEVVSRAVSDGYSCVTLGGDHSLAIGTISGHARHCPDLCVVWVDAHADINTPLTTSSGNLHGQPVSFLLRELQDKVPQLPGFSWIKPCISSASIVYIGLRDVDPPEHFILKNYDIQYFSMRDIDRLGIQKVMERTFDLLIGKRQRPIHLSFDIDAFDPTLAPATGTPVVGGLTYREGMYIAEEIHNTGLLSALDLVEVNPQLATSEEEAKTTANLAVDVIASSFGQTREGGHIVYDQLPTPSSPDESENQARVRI
The experiment in a line: in vitro enzyme assay to detect the production of urea directly proportional to the activity of Arginase II. Note: in the data most compounds retested in dose-response had high values. In kind it is functional. The note with it: 33.3 µM.

Assay [6] addresses T3, Proteasome subunit beta (Trypanosoma cruzi) (UniProt O96673).
T3 sequence (whole entry): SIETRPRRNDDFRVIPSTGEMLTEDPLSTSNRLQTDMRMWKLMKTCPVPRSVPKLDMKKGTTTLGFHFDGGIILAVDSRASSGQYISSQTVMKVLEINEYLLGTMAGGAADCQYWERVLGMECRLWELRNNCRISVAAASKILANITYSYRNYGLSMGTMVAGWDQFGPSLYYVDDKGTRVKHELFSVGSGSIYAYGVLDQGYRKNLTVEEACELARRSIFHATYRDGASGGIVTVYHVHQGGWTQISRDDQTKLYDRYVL
Briefly: Trypanosoma cruzi proteasome chymotrypsin-like activity (TcProtChymo) assay. Note: in the data most compounds retested in dose-response had high values. In kind it is functional. The note with it: 9.37 µM.

For a further assay, the species on record is Homo sapiens. The experiment in a line: To identify inhibition of the IFN signalling (Jak-Stat) pathway via expression of an eGFP reporter gene under the control of an IFN-stimulated response element (ISRE) containing MxA promoter. In kind it is functional. The note with it: 30 µM.
Assay [7] addresses T4, Tyrosyl-tRNA synthetase, putative (Trypanosoma cruzi (strain CL Brener)) (UniProt Q4DSP6).
T4 sequence (whole entry): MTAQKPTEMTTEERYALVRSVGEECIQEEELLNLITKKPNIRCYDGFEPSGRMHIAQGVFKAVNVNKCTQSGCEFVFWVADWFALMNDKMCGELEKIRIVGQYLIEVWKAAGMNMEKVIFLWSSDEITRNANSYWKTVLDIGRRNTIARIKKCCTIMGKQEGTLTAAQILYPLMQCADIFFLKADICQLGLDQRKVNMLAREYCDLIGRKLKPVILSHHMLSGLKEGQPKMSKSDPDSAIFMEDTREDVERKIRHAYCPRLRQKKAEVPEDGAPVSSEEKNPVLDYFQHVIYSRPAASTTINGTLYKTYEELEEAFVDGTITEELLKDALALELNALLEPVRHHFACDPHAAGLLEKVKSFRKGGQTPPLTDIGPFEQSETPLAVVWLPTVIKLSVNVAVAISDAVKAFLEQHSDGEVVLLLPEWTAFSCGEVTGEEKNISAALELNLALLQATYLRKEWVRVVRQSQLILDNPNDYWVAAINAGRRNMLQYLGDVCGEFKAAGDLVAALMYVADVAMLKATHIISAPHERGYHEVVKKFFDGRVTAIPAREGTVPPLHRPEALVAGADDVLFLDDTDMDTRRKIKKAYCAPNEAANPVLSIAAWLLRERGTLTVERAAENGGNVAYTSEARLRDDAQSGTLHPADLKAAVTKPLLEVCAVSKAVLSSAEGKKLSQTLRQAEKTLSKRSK
Briefly: Trypanosoma cruzi tyrosyl tRNA synthetase (TcYRS) _High Tyrosine SOP. Note: in the data most compounds retested in dose-response had high values. The assay is classed as functional. The note with it: 30 µM.

Assay [8] deals with T4, Tyrosyl-tRNA synthetase, putative (Trypanosoma cruzi (strain CL Brener)). The experiment in a line: Trypanosoma cruzi tyrosyl tRNA synthetase (TcYRS) SOP. The assay is classed as functional. The note with it: 30 µM.
Assay [9] addresses Chromo domain-containing protein 1 (Saccharomyces cerevisiae (strain ATCC 204508 / S288c) (Baker's yeast)) (UniProt P32657). Briefly: ScCHD-1 Enzyme Inhibition Assay. Note: in the data most compounds retested in dose-response had high values. The assay is classed as functional. Particulars: 30 µM.

For some of these results: Potency and affinity values are given separately.

Sequence of Protein translocase subunit SecA (Escherichia coli (strain K12)) (P10408 whole entry): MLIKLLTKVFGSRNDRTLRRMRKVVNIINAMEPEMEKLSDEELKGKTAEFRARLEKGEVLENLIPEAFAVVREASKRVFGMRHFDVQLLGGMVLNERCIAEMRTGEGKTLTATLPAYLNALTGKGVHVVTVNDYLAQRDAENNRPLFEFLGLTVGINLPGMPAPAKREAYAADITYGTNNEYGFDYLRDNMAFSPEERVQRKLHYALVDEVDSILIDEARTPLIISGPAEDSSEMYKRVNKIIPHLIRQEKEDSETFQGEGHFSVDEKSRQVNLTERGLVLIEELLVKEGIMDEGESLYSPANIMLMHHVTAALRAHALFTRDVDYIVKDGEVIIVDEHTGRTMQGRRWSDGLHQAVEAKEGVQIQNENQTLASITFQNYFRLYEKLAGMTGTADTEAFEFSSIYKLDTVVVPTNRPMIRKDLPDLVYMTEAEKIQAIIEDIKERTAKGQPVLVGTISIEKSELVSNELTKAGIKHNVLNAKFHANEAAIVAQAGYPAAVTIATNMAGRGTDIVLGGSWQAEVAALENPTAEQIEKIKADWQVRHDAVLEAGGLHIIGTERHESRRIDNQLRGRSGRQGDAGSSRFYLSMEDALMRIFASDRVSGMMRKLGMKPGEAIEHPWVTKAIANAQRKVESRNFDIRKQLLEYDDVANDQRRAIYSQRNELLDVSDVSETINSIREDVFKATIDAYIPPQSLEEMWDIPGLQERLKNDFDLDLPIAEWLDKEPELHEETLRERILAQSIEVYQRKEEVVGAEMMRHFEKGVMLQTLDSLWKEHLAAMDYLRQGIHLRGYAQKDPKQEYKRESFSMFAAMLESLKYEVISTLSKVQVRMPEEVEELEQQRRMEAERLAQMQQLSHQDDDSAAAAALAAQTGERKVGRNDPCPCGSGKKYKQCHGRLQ
Sequence of Chromo domain-containing protein 1 (Saccharomyces cerevisiae (strain ATCC 204508 / S288c) (Baker's yeast)) (P32657 whole entry, the tested form may be a part): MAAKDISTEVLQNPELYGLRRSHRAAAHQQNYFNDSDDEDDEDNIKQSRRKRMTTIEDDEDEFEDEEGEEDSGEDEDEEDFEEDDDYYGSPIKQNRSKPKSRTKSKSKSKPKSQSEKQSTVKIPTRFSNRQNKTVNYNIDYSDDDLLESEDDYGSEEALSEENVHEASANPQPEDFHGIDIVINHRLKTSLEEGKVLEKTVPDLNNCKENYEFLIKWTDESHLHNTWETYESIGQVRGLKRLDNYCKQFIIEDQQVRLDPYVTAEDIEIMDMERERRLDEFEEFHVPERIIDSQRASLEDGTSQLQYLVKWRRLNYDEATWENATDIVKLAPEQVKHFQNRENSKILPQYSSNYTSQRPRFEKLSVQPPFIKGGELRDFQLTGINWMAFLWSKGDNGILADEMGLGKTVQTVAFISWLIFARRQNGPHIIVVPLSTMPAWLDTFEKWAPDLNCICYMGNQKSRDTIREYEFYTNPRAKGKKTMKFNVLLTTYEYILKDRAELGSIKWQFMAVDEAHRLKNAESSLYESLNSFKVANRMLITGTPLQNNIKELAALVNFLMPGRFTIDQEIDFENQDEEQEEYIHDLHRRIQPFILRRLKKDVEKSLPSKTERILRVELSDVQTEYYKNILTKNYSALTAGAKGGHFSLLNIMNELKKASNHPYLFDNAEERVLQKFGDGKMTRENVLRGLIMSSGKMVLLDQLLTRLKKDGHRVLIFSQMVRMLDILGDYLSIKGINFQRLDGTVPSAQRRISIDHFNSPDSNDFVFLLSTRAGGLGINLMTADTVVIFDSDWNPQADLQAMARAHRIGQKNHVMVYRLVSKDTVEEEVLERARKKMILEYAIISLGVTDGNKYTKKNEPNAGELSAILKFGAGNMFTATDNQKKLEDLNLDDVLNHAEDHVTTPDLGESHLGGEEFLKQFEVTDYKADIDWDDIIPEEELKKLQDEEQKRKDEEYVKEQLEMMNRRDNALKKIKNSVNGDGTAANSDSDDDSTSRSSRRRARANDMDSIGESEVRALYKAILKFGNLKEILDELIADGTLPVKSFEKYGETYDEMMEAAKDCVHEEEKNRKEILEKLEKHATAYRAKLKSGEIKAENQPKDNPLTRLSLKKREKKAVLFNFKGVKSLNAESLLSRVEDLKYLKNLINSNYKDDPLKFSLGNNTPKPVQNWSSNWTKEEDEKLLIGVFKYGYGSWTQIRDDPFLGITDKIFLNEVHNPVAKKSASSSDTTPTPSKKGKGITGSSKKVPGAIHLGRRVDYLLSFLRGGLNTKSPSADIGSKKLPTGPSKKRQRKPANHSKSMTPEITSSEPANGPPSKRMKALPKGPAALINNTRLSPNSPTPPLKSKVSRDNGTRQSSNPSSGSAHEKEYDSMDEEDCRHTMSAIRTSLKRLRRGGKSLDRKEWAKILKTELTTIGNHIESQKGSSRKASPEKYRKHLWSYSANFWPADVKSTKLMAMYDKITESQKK
Sequence of Sialic acid-binding Ig-like lectin 9 (Homo sapiens) (Q9Y336 whole entry): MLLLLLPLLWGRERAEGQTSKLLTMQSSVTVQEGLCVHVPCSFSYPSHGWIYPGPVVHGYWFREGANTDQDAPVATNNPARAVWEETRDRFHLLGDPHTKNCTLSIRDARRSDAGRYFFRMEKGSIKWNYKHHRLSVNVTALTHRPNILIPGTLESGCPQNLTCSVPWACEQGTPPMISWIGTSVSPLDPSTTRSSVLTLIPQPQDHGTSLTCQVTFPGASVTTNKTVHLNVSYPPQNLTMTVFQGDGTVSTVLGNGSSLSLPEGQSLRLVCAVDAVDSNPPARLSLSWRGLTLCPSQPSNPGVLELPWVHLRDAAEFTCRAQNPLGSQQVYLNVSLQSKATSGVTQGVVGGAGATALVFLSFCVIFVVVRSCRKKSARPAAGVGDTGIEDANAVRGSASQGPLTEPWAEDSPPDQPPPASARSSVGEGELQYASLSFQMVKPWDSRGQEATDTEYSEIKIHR

Regarding `Cc1cc(C)n(Cc2ccc(C(=O)NCCN3CCOCC3)cc2)n1`, the Percent Effect in assay [1] is -1.98%; in [2] it was 4.17%; in assay [3] it was -0.277%; in assay [4], -1.95%; in the assay with Trypanosoma cruzi, 6.32%; in assay [5], -0.442%. The Percent Effect in assay [6] was 19.6%; in the assay listed under Homo sapiens, 5.69%; in [7], 7.37%; in assay [8], 7.69%; in assay [9] it was -6.36%.
`COc1ccc(C2=CCN(C(=O)C3CCN(C)C(=O)C3)CC2)cc1` (stereo unspecified): the Percent Effect in [1] was -3.77%; in assay [2], 15.8%; in assay [3] it was 2.43%; in assay [4], -4.29%; in the assay with Trypanosoma cruzi, 9.06%; in assay [5] it was 1.8%. Also, the Percent Effect was 7.19% in assay [6]; 6.58% in the assay listed under Homo sapiens; 7.39% in [7]; 16.1% in [8]; -5.39% in [9].
On to `CC(=O)N1CC(=O)N(c2ccccc2)CC12CCN(Cc1nccs1)C2` (stereo unspecified), for which the Percent Effect was 3.29% in assay [1]; 10.7% in assay [2]; 3.41% in [3]; -1.44% in assay [4]; -5.02% in the assay on Trypanosoma cruzi; -54.3% in assay [5]. The Percent Effect is 7.69% in assay [6]; -3.63% in the assay listed under Homo sapiens; 7.29% in assay [7]; 30% in assay [8]; -7.28% in assay [9].
On to `Cc1nnc(CN2CCCC(c3cc(C(N)=O)[nH]n3)C2)o1` (stereo unspecified), for which the Percent Effect was -3.02% in assay [1]; -5.41% in assay [2]; 0.969% in assay [3]; 11.5% in [4]; -1.23% in the assay on Trypanosoma cruzi; 0% in assay [5]. Further, the Percent Effect in [6] is -2.34%; in the assay listed under Homo sapiens, 2.07%; in assay [7], -1.48%; in assay [8], -1.24%; in [9] it was 1.61%.
On to `CN(C)CC1CN(c2ccc(C#N)cn2)CCO1` (stereo unspecified), for which the Percent Effect is -4.87% in assay [1]; -5.26% in [2]; -3.08% in assay [3]; 5.48% in [4]; 3.27% with Trypanosoma cruzi; -4.32% in assay [5]. Also, the Percent Effect in assay [6] was -5.16%; in the assay filed under Homo sapiens it was -1.95%; in assay [7], 2.46%; in [8], 3.7%; in assay [9], -8.21%.
Take `CCOCCN1CCn2c(C)nnc2C1`: the Percent Effect is 2.73% in [1]; 19% in assay [2]; 2.63% in assay [3]; -1.98% in assay [4]; -5.03% with Trypanosoma cruzi; -3.23% in assay [5]. Further, the Percent Effect in [6] is 13.9%; in the assay filed under Homo sapiens, 11.9%; in assay [7] it was 4.17%; in assay [8], 12.7%; in assay [9], -27.4%.
Regarding `CCNC(=O)C1CCN(Cc2csc(-c3ccc(C)o3)n2)CC1`, the Percent Effect in assay [1] is -0.895%; in assay [2], 11.4%; in [3], 2.01%; in assay [4], 2.17%; in the assay with Trypanosoma cruzi, 2.97%; in assay [5], 1.5%. Moreover, the Percent Effect in assay [6] was 14.1%; in the assay filed under Homo sapiens, 27.6%; in assay [7] it was 7.29%; in assay [8], 20.2%; in assay [9], -26.4%.
In the case of `COCCNC(=O)c1cc2c(s1)CCN2C(=O)c1ccccc1`, the Percent Effect in [1] is -6.01%; in [2] it was 10.7%; in assay [3] it was -16.6%; in assay [4], 4.96%; in the assay on Trypanosoma cruzi, 1.35%; in assay [5] it was -53.9%. The Percent Effect in assay [6] was 9.74%; in the assay filed under Homo sapiens, -0.33%; in [7], 6.25%; in assay [8] it was 15%; in [9], 6.46%.
Consider `COc1cccc(CNc2c(C)cnc3c2c(=O)n(C)c(=O)n3C)c1`, for which the Percent Effect in [1] is -2.5%; in assay [2] it was 16.4%; in assay [3] it was -3.93%; in assay [4] it was -14.8%; in the assay with Trypanosoma cruzi, 2.35%; in assay [5], 0.909%. The Percent Effect is 15.4% in [6]; 21.6% in the assay filed under Homo sapiens; 3.23% in [7]; 20% in assay [8]; -6.85% in assay [9].
For `COCC1CN(C(=O)COc2ccccc2)Cc2cn(C)nc21` (stereo unspecified), the Percent Effect in assay [1] is 1.54%; in assay [2], -2.6%; in assay [3], 1.75%; in assay [4], 4.23%; in the assay on Trypanosoma cruzi, -2.27%; in assay [5] it was -8.39%. In addition, the Percent Effect in assay [6] was 1.39%; in the assay listed under Homo sapiens, 9.62%; in [7], -5.29%; in assay [8], -1.28%; in assay [9], -6.88%.
With `Cc1nc(C2CCCN(C(=O)CCCn3ccnc3C)C2)no1` (stereo unspecified), the Percent Effect is -3.92% in assay [1]; -5.2% in [2]; -5.99% in [3]; -4.13% in assay [4]; -3.37% in the assay with Trypanosoma cruzi; 3.56% in assay [5]. In addition, the Percent Effect was -3.21% in assay [6]; 22.2% in the assay listed under Homo sapiens; -0.971% in [7]; -2.44% in [8]; 5.19% in assay [9].

Values taken from ChEMBL document CHEMBL3988442, “University of Dundee, Small-Polar-MMV Screening Library” (2021).
